Screening results deposited in PubChem by National Center for Advancing Translational Sciences (NCATS).
Coupling enz: coupling enzyme interference in Giardia aldolase counter-screen; coupling enzyme system counterscreen, AmpLite Red fluorescence; activity change, negative = inhibition, % at 58.2 µM, hits read low; 0.67% of 290,000 active; in the data active means activity change below about -30%
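Counterscreen lacking aldolase: glyceraldehyde-3-phosphate coupling-enzyme reagent preincubated 10 min at RT with compound (at 57.5 uM final), then substrate/coupling system with AmpLite Red added; fluorescence read at 525/598 nm after 20 min RT.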
Tau fluor counter: counter-screen for tau fibril formation inhibitors; 0.93% of 280,000 active; tau K18 P301L Alexa594 fluorescence, heparin fibrillization; Potency, µM (series often up to 57.7 µM), for the others: at the top dose activity change, negative = decrease; further: potency means the concentration at half of the fitted maximal effect; nearly all actives have a fitted effect of over 55% in size
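Human tau K18 P301L (15 uM unlabeled, 0.24 uM Alexa 594-labeled) in 100 mM sodium acetate pH 7 with 20 uM heparin, 6 hr at 37 C. ThT 30 uM added, 1 hr ambient; Alexa 594 FP and total fluorescence read at 555/632 nm.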
Tau FP inhib: inhibitors of human tau fibril formation. 0.39% of 280,000 active. K18 P301L tau heparin fibrillization, Alexa594 FP, 6 h. Potency, µM (series often up to 57.7 µM), for the others: at the top dose activity, negative = inhibition, hits mostly inhibitors. AID 1468. P10636; further: potency means the concentration at half of the fitted maximal effect; nearly all actives have a fitted effect of over 55% in size
Target sequence (P10636 561-689 P618L limits assumed): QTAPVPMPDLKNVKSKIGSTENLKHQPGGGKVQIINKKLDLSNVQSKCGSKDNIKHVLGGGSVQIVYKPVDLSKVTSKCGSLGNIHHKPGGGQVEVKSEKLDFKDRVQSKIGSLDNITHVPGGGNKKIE
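Human tau K18 […] P301L fragment, 15 uM unlabeled plus 0.24 uM Alexa 594-labeled tau (final), with compound and 20 uM heparin in 100 mM sodium acetate pH 7; 6 hr at 37 C, then Alexa 594 FP read.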
Sfp PPTase inh: Sfp phosphopantetheinyl transferase inhibition; Biochemical Sfp PPTase activity, qHTS; Potency, µM, without a hit: largest response in the series, negative = inhibition, hits mostly inhibitors; 3.5% of 310,000 active;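 further: the enzyme is Sfp with the accession as filed and its product quenches rhodamine fluorescence; potency means the concentration at half of the fitted maximal effect; 0% = enzyme reaction without inhibitor and -100% = no enzyme wells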
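Reaction rates are the 30-min fluorescence difference (ex 525, em 598 nm) in wells containing 15 nM Sfp, 5 uM rhodamine-CoA and 12.5 uM BHQ-2-YbbR at pH 7.6 with 10 mM MgCl2.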
Tau ThT inhib: tau fibrillization inhibition (ThT binding); P10636; recombinant tau K18 P301L (four-repeat tau fragment), heparin-induced fibrillization, ThT fluorescence; Potency, µM (titrated, usually from 57.4 µM), without a hit: top-dose activity, negative = inhibition, actives largely listed as inhibitors; 2.1% of 270,000 active; AID 1460; further: potency means the concentration at half of the fitted maximal effect; nearly all actives have a fitted effect of over 55% in size
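Heparin-induced (20 uM) aggregation of recombinant human K18 P301L tau, 15 uM unlabeled with 0.24 uM labeled, pH 7 acetate buffer, 6 hr at 37 C with compound. Fibrils quantified by 30 uM ThT fluorescence after 1 hr ambient incubation.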
Numbers without * were called inactive; u = inconclusive; x = no result given; ! = not confirmed by another sample; [ ] = remark or other dose. Hits are enriched below; roughly 5.2% of the tested compounds scored in any of these assays. Unless noted, the call rests on the fitted dose curve; in most records, active means well fitted curve in the direction sought with a large enough effect; inconclusive means small, poorly fitted or top-dose-only effect, or another doubt; inactive means no such curve, though single readings can be large; an effect the other way counts as inactive or inconclusive. Unless noted, on the % scale 0 is the no-effect control and ±100 the full control effect.

SMILES	Coupling enz	Tau fluor counter	Tau FP inhib	Sfp PPTase inh	Tau ThT inhib
Cc1ccc(C2C(C#N)=C(N)OC3=C2C(=O)CCC3)s1 (stereo not drawn)	-5	-3%	2%	22%	-3%
O=C(CCCN1C(=O)/C(=C\c2ccccc2)SC1=S)Nc1cccc(C(=O)O)c1	7	x	x	-2%	x
O=C(Nc1nnc(-c2ccco2)s1)c1ccccc1	1	-6%	-2%	45µM*	-10%
O=C(/C=C/c1ccco1)NCc1ccc(F)cc1	-2	-11%	-8%	40µM*	-10%
CCOC(=O)c1ccc(CN(Cc2ccc(F)cc2)S(=O)(=O)c2ccc(F)c(C(=O)Nc3ccccc3C(F)(F)F)c2)cc1	x	-6%	-11%	x	2%
O=C1CSC(=S)N1/N=C/c1ccc(O)c(O)c1O	-59*	u	7.1µM*	3.2µM*	3.5µM*
CN(C)c1ccc(/C=C/C(=O)c2cccnc2)cc1	-3	u	4%	8%	5µM*
Cc1[nH]n(-c2ccccc2)c(=O)c1N=Nc1ccccc1	0	-6%	2%	16%	u
c1csc(-c2nc(NCC3CCCO3)c3ccccc3n2)c1 (stereo not drawn)	-1	x	x	3%	x
Cc1cnc(NC(=O)c2cc3c(C)nn(-c4ccccc4)c3s2)s1	0	u	u	-12%	-13%
CCOc1ccc(C(=O)Nc2cccc(-c3nc4cccnc4s3)c2C)cc1OCC	x	5%	0%	x	7%
COc1ccc2oc(=O)c(/C(C)=N/Nc3ccccc3)cc2c1	1	u	-11%	10%	18µM*
C/C(=N/Nc1cc(-c2ccccc2)nc(-c2ccccc2)n1)c1ccc(O)cc1	-5	7.1µM*[quencher]	u	6%	u
Nc1nnnn1CC(=O)N/N=C/c1ccccn1	-2	-11%	-12%	35µM*	-13%
N#Cc1cc2c(nc1SCc1cccnc1)CCCCC2	14	-4%	7%	79µM*	-13%
Cc1cccc(NC(=O)C2CC(=O)n3cnnc3S2)c1 (stereo not drawn)	0	-10%	3%	28µM*	u
CCOC(=O)C1=C(SCC)c2cc3c(n2C1=O)CCCC3	-4	u	u	-24%	11µM*
C=CCN1c2ccccc2[C@]23C[C@@H](C(=O)OC)N(S(=O)(=O)c4ccc5c(c4)OCCN5C)C2=NC(C(=O)OC)=C(C(=O)OC)[C@H]13	1	-9%[11.6 µM]	-1%[11.6 µM]	9%	1%[11.5 µM]
CCN(C(=O)CSc1nc2cc(S(=O)(=O)N(CC)CC)ccc2o1)C1CCS(=O)(=O)C1 (stereo not drawn)	-2	x	x	18µM*	x
CC(=O)N[C@@H](CS)C(=O)O	4	-13%	-10%	35µM*!	u
COc1cc(C(=S)N(C)C)ccc1O	3	-7%	-4%	40µM*	u
CCCOC(=O)c1ccc(Oc2c(-c3ccc(O)cc3O)n[nH]c2C)cc1	3	-9%	-12%	22%	-5%
CC(=O)c1ccc(NC(=O)c2cc(C)nc3c2c(C)nn3-c2ccc(C)cc2)cc1	x	u	-15%	x	-9%
CCCC(=O)N/C(N)=N/c1nc(C)c2cc(C)ccc2n1	-5	-10%	-3%	16%	-17%
COc1ccc(C(C#N)=C2C=CC(=NO)C=C2)cc1	1	-52%	-30%	25µM*	x
SMILES	Coupling enz	Tau fluor counter	Tau FP inhib	Sfp PPTase inh	Tau ThT inhib
S=C(NCc1ccc2[nH]c3c(c2c1)CCCC3)Nc1ccccc1	-3	13µM*[quencher]	12%	5%	u
O=C(O)[C@@H]1CSCN1	x	x	x	56µM*	x
CCOC(=S)NC(=O)c1sc2ccccc2c1Cl	0	-9%	5%	45µM*	u
COc1cccc2c1CCc1c-2nc2ccccc2c1C(=O)O	-33*	x	x	2%	x
CCOCCCNC(=S)N(CCO)Cc1cc2cc3c(cc2[nH]c1=O)OCCO3	1	x	x	56µM*	x
CC(C)Cn1c(N)c(C(=O)NCC2CCCO2)c2nc3ccccc3nc21 (stereo not drawn)	-47*	u	-10%	-2%	u
CCc1cc(=O)oc2cc3occ(C)c3cc12	3	14%	2%	-1%	8%
CCN(C(=O)Cn1c(SCc2ccccc2F)nc2cccnc21)c1ccccc1	x	2%	2%	x	3%
Cc1cc(C)cc(NC(=O)NCCc2c(C)nn(C)c2C)c1	x	2%	-13%	x	4%
COc1cc2c(cc1OC)C1O[C@](c3ccsc3)(C2)Oc2c1c(=O)oc1ccc(F)cc21	-4	x	x	-16%	x
O=C(CCCN1C(=O)CCC1=O)Nc1ccccc1F	-1	-16%	-14%	79µM*	u
COC(=O)c1cc2oc3ccccc3c2n1CC(=O)Nc1ccc(C)cc1Cl	x	-6%	-10%	x	-1%
Cn1c(N)c(C(=O)NCc2ccccc2)sc1=S	1	-12%	-3%	22µM*	-16%
COc1ccc(NC(=O)c2ccc(-c3ccc([N+](=O)[O-])cc3)o2)cc1OC	-1	11µM*[quencher]	6%	1%	5µM*
CCC(=O)NC(c1cccs1)c1ccc2cccnc2c1O (stereo not drawn)	0	-10%	-5%	u	-9%
CC1CN2C(c3ccc([N+](=O)[O-])cc3)=CSC2=N1 (stereo not drawn)	1	x	x	50µM*	x
C(=N\Nc1ccccn1)/c1ccc(N2CCOCC2)cc1	-1	-4%	u	40µM*	u
CCC(CC)C(=O)Nc1nnc(S(=O)(=O)N2c3ccccc3CC2C)s1 (stereo not drawn)	3	-22%	-3%	8%	14µM*
COc1cc2nc(N3CCN(C(=O)C4COc5ccccc5O4)CC3)nc(N)c2cc1OC (stereo not drawn)	-16	u	-13%	56µM*	u
O=[N+]([O-])c1cccnc1N1CCC(c2cc(-c3ccc(Cl)cc3)n[nH]2)CC1	0	u	-8%	u	7.9µM*
CCOC(=O)c1cnc(SSc2ncc(C(=O)OCC)c(N)n2)nc1N	-1	x	x	7.9µM*	x
Cc1cc(C(=O)N/N=C/c2cc(Br)cc([N+](=O)[O-])c2O)c2ccccc2n1	0	u	u	-2%	7.9µM*
O=C(Cn1c(=O)n(Cc2ccco2)c(=O)c2c3c(sc21)CCCCC3)c1ccccc1	4	-12%	-1%	56µM*	u
Cc1cccc(-c2nnc3n(CCc4ccccc4)c(=O)c4ccccc4n23)c1	x	1%	6%	x	3%
